# Measurements published in the OligoGym collection.
# Biological target: MRC1L1
# Experiment: pooled miR-30 sensor sort-seq; sequence = guide strand
# Settings: shRNA
# Also: reference of the scale not given here.
row,Sequence,sensor-assay potency score (higher = more potent)
1,TATAGTAACAGTGACCATGGAA,0.0156
2,TTGCTCATGAATCTCTGTGATG,-0.904
3,TACAGCTTGAAACACAAGCTTG,-1.09
4,TAACAACACAGTCAGCATCTTC,-0.367
5,TTTCTCATCTCTGTGAATCTTG,0.274
6,TAAAGCTACACAATCATTCCGT,0.804
7,TTCTGAATTGACATCATTCAGC,-0.303
8,TTTCTGAACAATCCTATCCAAA,-1.03
9,TAGAGAGTGATAGCAACCCAGT,-0.877
10,TTGGGTTCGGGAGTCGTCGTGG,0.34

# Biological target: MRFAP1
# Experiment: as above
# Settings: shRNA
row,Sequence,sensor-assay potency score (higher = more potent)
1,TTCGCAATCTCCTTGGCCTTCT,-0.202
2,TTCTCCTCGGCCTTCTCGCACC,-1.46
3,ATGAGCATATTGTCCATCTCCC,-0.693
4,TTTGATCTGGATGAGCATATTG,-1.65
5,CTGGATGAGCATATTGTCCATC,-2.34
6,TCTGGATGAGCATATTGTCCAT,-0.959
7,AGCACCTCCACTTCCTCCGGTT,-1.22
8,TTGATCTGGATGAGCATATTGT,-0.361
9,TATCCGCCGGACCAGCTCCACC,-1.87
10,TCTCCTTGGCCTTCTCCTCGGC,-0.368
11,TTGACCAGAATCCATTGGCTGG,-0.987
12,TCCTCGGCCTTCTCGCACCTCT,-1.7

# Biological target: MRO
# Experiment: as above
# Settings: shRNA
row,Sequence,sensor-assay potency score (higher = more potent)
1,TATCATTGATGTCCTTTTCTGC,-0.559
2,TTGTTTTGCAAGCCTTGGCAAC,-1.43
3,TTTGATCTTCTTCACTCTGGAA,-0.504
4,TTGATCTTCTTCACTCTGGAAG,-0.557
5,TTTGCAAGCCTTGGCAACCTGG,-1.05
6,TTTTCTTATACTTTCTCACCTT,0.132
7,AAGAACTGCAGGATCTCTGGAT,0.374
8,TATACTTTCTCACCTTGTCAGG,-0.957
9,ATACAGTCCATACACCAGCAGG,-1.19
10,TTTCTTATACTTTCTCACCTTG,-0.188
11,TCATCATCTAATAAAGTCCTGG,-0.176
12,TAGTGTTCCTTTGATCTTCTTC,0.466

# Biological target: MRPL14
# Experiment: as above
# Settings: shRNA
row,Sequence,sensor-assay potency score (higher = more potent)
1,TTGTCCACCACTCGTACCCGCG,-1.02
2,TAGTATCTGGTCGCCCACCTTG,-1.26
3,TTCTTATAGACATGGATGCAGC,-1.01
4,TTAATTCGTGTCCCCACAGGGT,-1.22
5,ATTCTTCTTATAGACATGGATG,-1.46
6,TTATAGACATGGATGCAGCGAG,-0.0779
